Screening data deposited in PubChem by The Scripps Research Institute Molecular Screening Center.
This excerpt belongs to a sample that is enriched for hits.
TbREL1 inh – TbREL1 inhibition, primary screen | TbREL1 RNA ligation, FRET fluorescence | inhibition, % at 9.66 µM | 0.49% of 89,000 active;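 active means inhibition above the mean inhibition across all screened compounds plus 3 SD, cut at about 11% in these data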;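 further: 0% = plate median of test wells and 100% = NSC42067 control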
Target sequence (P86926 whole entry, looked up): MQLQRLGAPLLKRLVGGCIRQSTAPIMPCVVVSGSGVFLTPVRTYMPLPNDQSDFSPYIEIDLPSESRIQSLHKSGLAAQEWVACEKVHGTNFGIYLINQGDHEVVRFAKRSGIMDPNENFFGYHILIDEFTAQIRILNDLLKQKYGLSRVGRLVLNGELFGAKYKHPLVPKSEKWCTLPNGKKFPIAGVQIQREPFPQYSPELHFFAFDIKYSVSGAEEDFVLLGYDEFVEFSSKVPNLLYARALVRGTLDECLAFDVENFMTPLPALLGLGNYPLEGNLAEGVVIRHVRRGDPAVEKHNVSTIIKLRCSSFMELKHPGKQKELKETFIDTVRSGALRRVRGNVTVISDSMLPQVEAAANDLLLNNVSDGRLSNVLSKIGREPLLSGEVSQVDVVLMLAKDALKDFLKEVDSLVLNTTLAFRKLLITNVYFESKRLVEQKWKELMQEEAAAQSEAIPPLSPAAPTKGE
TbREL1 confirm – TbREL1 inhibition, confirmation; inhibition, % at 9.66 µM; TbREL1 RNA ligation, FRET fluorescence; 37% of 390 active; shares compounds with TbREL1 inh; AID 1117282;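 active means mean inhibition across replicates above a set limit taken from the earlier primary screen, cut at about 11% in these data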;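 further: 0% = REL1 with substrate and DMSO and 100% = REL1 plus control inhibitor NSC42067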
Starred values were filed as active, the others as inactive.

SMILES	TbREL1 inh	others
CC(C)C[C@H](NC(=O)c1nc[nH]c1C(=O)N[C@@H](CC(C)C)C(=O)OCc1ccccc1)C(=O)OCc1ccccc1	2
O=C(CSc1nnc(-c2ccccc2)n1-c1ccc(Cl)cc1)c1ccccc1Br	-7
Nc1c(C(=O)N/N=C/c2cccnc2)oc2nc(-c3ccco3)cc(-c3ccco3)c12	16*	TbREL1 confirm=4
C#CCOCCOCCOCCNc1nc(N2CCN(C(=O)Cn3cc(CCCN=C(N)N)nn3)CC2)nc(N2CCN(C(=O)[C@H]([C@@H](C)O)n3cc(CCCCN)nn3)CC2)n1	3
C#CCOCCOCCOCCNc1nc(N2CCOCC2)nc(N2CCN(C(=O)[C@H](CCC(=O)O)n3cc(C(N)CO)nn3)CC2)n1 (stereo partly drawn)	16*	TbREL1 confirm=5
O=C(NC1CCCCN(Cc2ccc(Cl)cc2)C1=O)c1ccc(COc2ccccc2)cc1 (stereo not drawn)	12*	TbREL1 confirm=-2
COc1ccc(Cn2c(C)nc3c(c(=O)c4ccccc4n3C)c2=O)cc1	3
Cc1nc2cc(-c3ccsc3-n3c(C)ccc3C)[nH]n2c(=O)c1Cl	27*	TbREL1 confirm=3
CCOC(=O)Cc1c(C)nc2cc(-c3ccc(C(C)(C)C)cc3)[nH]n2c1=O	-3
CCCn1c(CCC(=O)O)ccc1-c1ccccc1	-8
O=C(NN=Cc1ccco1)c1cccnc1	9
O=C(/C=C/c1ccco1)Oc1cc(Br)cc(/C=N/NC(=O)c2ccccc2O)c1	0
O=C(NCCC1=CCCCC1)C1CCN(S(=O)(=O)c2ccccc2[N+](=O)[O-])CC1	-4
CCN(CC)CCn1c(=N)n(CC(O)COc2ccccc2)c2ccccc21 (stereo not drawn)	3
Cc1cc(NS(=O)(=O)c2ccc(NC(=O)CSc3nnc(-c4ccccn4)n3-c3ccccc3)cc2)nc(C)n1	-1
O=C(NCc1ccccc1CN1CCCC1)c1cc2cc(Cl)ccc2o1	12*	TbREL1 confirm=4
NS(=O)(=O)c1cccc(NC(=O)CCc2ccc(S(=O)(=O)N3CCOCC3)cc2)c1	4
Cc1nc(S/C(=C\c2ccc(-c3ccc(C(=O)O)c(Cl)c3)o2)C(=O)O)n[nH]1	58*	TbREL1 confirm=23*
C=CCc1c(C)nc2cc(-c3ccc(C)cc3)[nH]n2c1=O	-1
FC(F)(F)c1ccc(Cn2ccc3ccc(-c4ccc5ccn(Cc6ccc(C(F)(F)F)cc6)c5c4)cc32)cc1	2
COC(=O)C1=C(C)N(Cc2ccccc2C(F)(F)F)C(=NCc2ccc3c(c2)OCO3)NC1c1ccccc1 (stereo not drawn)	12*	TbREL1 confirm=14*
COC(=O)C1=C(C)N(Cc2ccc(Cl)cc2)C(=S)NC1c1ccc(Cl)cc1 (stereo not drawn)	-4
CC(=O)Nc1sc2c(c1-c1cc3ccccc3o1)CCNC2	5
COc1ccc(CN(CCN2CCOCC2)C(=O)c2cc(F)cc(F)c2)cc1OC	0
C[C@H]1[C@@H](OC(=O)Nc2ccccc2C(F)(F)F)CC[C@@]23CCCN2C(=O)CCC[C@@H]13	-4
SMILES	TbREL1 inh	others
CCCCCCCC(=O)N[C@H]1CC[C@@]23CCCN2C(=O)CCC[C@H]3[C@H]1CCC	1
Cc1c(Cl)cccc1NC(=S)N(CCN(C)C)C(C)c1ccccn1 (stereo not drawn)	6
C=CC[C@@H](Cc1ccc(F)cc1)C(=O)OC[C@@H]1CCCN1C(=O)[C@@H](CC=C)CC(=O)NCCO	-2
O=C(c1cc2cc(Cl)ccc2o1)N1CCCC1	2
O=C(OCc1cn(Cc2cccc(Cl)c2)nn1)N1CCCC1	-1
COc1cc(C=NNC(=O)CN2CCN(Cc3ccc(C)cc3)CC2)cc(OC)c1O	0
Cc1nn(-c2ccccc2)c2sc(C(=O)N3CCN(S(=O)(=O)c4ccc(Br)s4)CC3)cc12	0
Cc1ccc(SCCC(=O)Nc2c(C)n(C)n(-c3ccccc3)c2=O)cc1	-1
COc1cccc(OC)c1OCCCSc1nc(C)cc(=O)[nH]1	4
CCOc1ccccc1-c1nc(C(N)=O)c2[nH]c(=O)n(-c3ccc(F)cc3)c2n1	0
CC(C)(C)c1ccc(-c2nnc(SCC(=O)Nc3ccc(S(=O)(=O)Nc4nccs4)cc3)n2Cc2ccco2)cc1	5
Cc1ccc2nc(-c3ccc(NC(=O)CSc4nnc(-c5cccc(Cl)c5)n4Cc4ccco4)cc3)sc2c1	2
C[C@H]1[C@@H](OC(=O)N2CCCC2)CC[C@@]23CCCN2C(=O)CCC[C@@H]13	-4
Cc1ccsc1-c1nc(C(N)=O)c2[nH]c(=O)n(-c3ccc(Cl)cc3)c2n1	27*	TbREL1 confirm=0
CCCOC(=O)c1ccc(O)c(OC)c1	-4
Cc1n[nH]c(C)c1NC(=O)CN1CCN(S(=O)(=O)c2ccc(C(F)(F)F)cc2)CC1	11*	TbREL1 confirm=4
C=CCc1ccc(OCCCOc2ccc(C)cc2OC)c(OC)c1	1
O=C(O)CCc1ccc(-c2ccc(F)cc2)n1CCC(=O)O	34*	TbREL1 confirm=1
CCCCCCCCN1C(=O)[C@@H](CC(=O)NCC2CCCCC2)C[C@@]2(C(=O)OC)C1=C[C@H](C(C)C)O[C@@H]2C1CC1	8
C#CCOCCOCCOCCNc1nc(N2CCN(C(=O)[C@H](CCCCN)n3cc([C@@H](N)[C@H](C)CC)nn3)CC2)nc(N2CCN(C(=O)[C@H](CCC(=O)O)n3cc([C@@H](N)CCCCN)nn3)CC2)n1	4
CCOc1ccc(C=Nn2c(-c3cccc(OC(C)C)c3)n[nH]c2=S)cc1	-5
O=C(O)C1CC=CCC1C(=O)Nc1cc(Cl)ccc1Cl (stereo not drawn)	1
C[C@@H]1CN([C@@H](C)CO)C(=O)c2cccc(NC(=O)Nc3cccc4ccccc34)c2O[C@H]1CN(C)S(=O)(=O)c1ccc(Cl)cc1	-4
Cc1ccc(S(=O)(=O)N2CCCC(C(=O)NCc3ccco3)C2)cc1 (stereo not drawn)	-2
CC1(Cc2ccccc2OC(F)(F)F)C(=O)Nc2ccc(-c3ccsc3)cc21 (stereo not drawn)	4
SMILES	TbREL1 inh	others
Nc1[nH]c(C(=O)c2ccccc2)c(-c2ccc(Cl)cc2Cl)c1C(=O)c1cccs1	0
O=C(Cc1ccc2c(c1)OCO2)N1CCC(n2nc(-c3ccccc3)oc2=O)CC1	0
CCCC(NCC(O)COc1ccc(-c2ccccc2)cc1)c1ccccc1 (stereo not drawn)	1
CCC(C)NC(=O)C1CCN(S(=O)(=O)c2cccnc2)CC1 (stereo not drawn)	2
CCCCNC(=O)C1CCCN1C(=O)Nc1cccc(C)c1 (stereo not drawn)	5
COc1ccc(C[C@H]2CN3C(=NC[C@@H]3Cc3ccccc3)N2CCNC(=O)CCC2CCCCC2)cc1	21*	TbREL1 confirm=18*
O=C(N/N=C/c1cccnc1)c1cccc(NC(=O)c2cccc(Br)c2)c1	12*	TbREL1 confirm=1
O=C1c2cc([N+](=O)[O-])ccc2-c2ncccc21	1
O=C(Nc1ccc(C(O)(C(F)(F)F)C(F)(F)F)cc1)c1c(F)cccc1F	1
Nn1c(SCC(=O)Nc2ccc(S(=O)(=O)Nc3nccs3)cc2)nnc1-c1ccco1	-1
CCOC(=O)c1nn(-c2ccc(C)cc2)c(=O)c2c(N)scc12	1
NS(=O)(=O)c1ccc(NC(=O)c2ccc(S(=O)(=O)N3CCOCC3)o2)cc1	-1
C#CCOCCOCCOCCNc1nc(N2CCN(C(=O)[C@H](CCCN=C(N)N)n3cc(C(N)[C@@H](C)CC)nn3)CC2)nc(N2CCN(C(=O)[C@H](CCC(=O)O)n3cc([C@@H](N)CCCCN)nn3)CC2)n1 (stereo partly drawn)	2
CCn1c2ccccc2c2cc(NC(=O)COC(=O)c3cc(F)ccc3C)ccc21	1
COC(=O)c1cnn(-c2ccc(F)cc2F)c1/C=N/NC(=S)Nc1ccccc1	9
CN(C(=O)COC(=O)c1cc([N+](=O)[O-])ccc1N1CCOCC1)C1CCCCC1	-2
CCCC1CCC2(CC1)CCC2OC(=S)Nc1ccccc1OC (stereo not drawn)	0
